Sampled rows, rich in hits. Any-hit rate of the full collection: about 2.2%.
Nox1 inhibitor – human Nox1 inhibition; Q9Y5S8; HT29 cells, luminol chemiluminescence ROS; inhibition, % at 6.7 µM; actives 0.81% (n = 16,000)
Target sequence (Q9Y5S8 whole entry, looked up): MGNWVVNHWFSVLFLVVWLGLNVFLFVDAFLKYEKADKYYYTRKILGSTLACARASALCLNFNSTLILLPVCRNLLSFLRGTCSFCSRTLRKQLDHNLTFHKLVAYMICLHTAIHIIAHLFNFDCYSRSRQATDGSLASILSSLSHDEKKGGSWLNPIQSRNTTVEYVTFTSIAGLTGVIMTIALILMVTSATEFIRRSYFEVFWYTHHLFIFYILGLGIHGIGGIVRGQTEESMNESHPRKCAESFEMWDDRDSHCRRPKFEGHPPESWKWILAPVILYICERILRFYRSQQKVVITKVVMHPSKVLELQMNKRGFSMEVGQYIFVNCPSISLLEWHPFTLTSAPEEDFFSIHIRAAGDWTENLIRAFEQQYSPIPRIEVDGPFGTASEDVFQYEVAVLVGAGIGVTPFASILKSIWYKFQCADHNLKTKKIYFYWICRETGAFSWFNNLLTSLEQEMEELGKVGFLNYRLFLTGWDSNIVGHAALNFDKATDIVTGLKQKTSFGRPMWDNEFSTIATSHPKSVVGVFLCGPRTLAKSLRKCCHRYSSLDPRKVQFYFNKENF
luminol inh ctr – quenches luminol chemiluminescence in Nox1 counter-screen; HRP/luminol/H2O2 chemiluminescence counterscreen; inhibition, % at 6.7 µM; actives 0.4% (n = 16,000); AID 1823; also: reference of the scale not given here
NOTCH agonist – agonists of NOTCH signaling | NOTCH signaling luciferase reporter cells, luminescence | activation, % at 2.5 µM | actives 0.4% (n = 15,000) | AID 434982; in the data active = activation above about 2.2%
PME-1 Maybridge – PME-1 (human) inhibition, Maybridge primary screen | actives 0.5% (n = 16,000) | recombinant PME-1, FP-Rh probe fluorescence polarization | inhibition, % at 9 µM | Q9Y570; in the data active = inhibition above about 30%
Starred values were filed as active, the others as inactive; · = no result given. Rule as the data show it, unless noted: active = inhibition above about 75%; inactive = the rest.

SMILES	Nox1 inhibitor	luminol inh ctr	NOTCH agonist	PME-1 Maybridge
Cc1nc(C)c(-c2n[nH]c(=S)n2C)s1	6	100*	0	3
CCOC(=O)CCc1ccc2c(c1)NC(c1ccc([N+](=O)[O-])s1)O2 (stereo not drawn)	82*	15	0	1
Cc1cc(C(=O)NN)ccc1[N+](=O)[O-]	22	7	0	5
N#Cc1csc(-c2ccc(F)cc2F)n1	14	-3	-1	-8
Cc1ccc(SC#N)c(N)n1	100*	-9	0	3
FC(F)(F)COc1ccc(OCC(F)(F)F)c(-c2n[nH]c(=S)o2)c1	15	87*	0	1
Cc1cc(NS(=O)(=O)c2ccc(NC(=O)c3nccnc3C(=O)O)cc2)no1	-33	3	0	24
COC(=O)c1cnc(NNC(=O)C(Cl)Cl)nc1C(F)(F)F	39	43	1	7
CC(C)NC(=O)O/N=C(\C#N)S(=O)(=O)c1ccc(Cl)cc1	33	-4	0	5
COC(=O)c1cnc(NNS(=O)(=O)c2ccc(Cl)cc2)nc1C(F)(F)F	98*	19	0	3
O=S(=O)(Nc1ccc(N2CCCCC2)cc1)c1cc(S(=O)(=O)c2ccccc2)cs1	104*	16	0	22
O=C(Nc1ccc(Cl)cc1)Oc1ccc(-c2csnn2)cc1	5	102*	0	-5
CCOC(=O)c1csc(Nc2ccncc2)n1	-29	2	-1	1
Nc1ccccc1Sc1ccc(Cl)cc1[N+](=O)[O-]	-32	3	-1	4
Cn1c(CC#N)n[nH]c1=S	-29	-2	-1	1
COc1cccc(C2Nc3ccccc3C(=O)N2NS(=O)(=O)c2ccc(C)cc2)c1O (stereo not drawn)	30	99*	0	8
Cc1ccnc(-n2c(=S)[nH]c3sc(C)c(C)c3c2=O)c1	46	100*	-1	5
N#C/C(=C\c1c(Cl)cccc1Cl)C(=O)Nc1ccc(F)c(Cl)c1	-53	-2	0	-54
Cc1[nH]c2ccccc2c1SCc1n[nH]c(=S)n1C	7	1	0	34*
COc1ccc(OC(=O)c2ccc3ncccc3c2)cc1	92*	-3	0	8
COc1cc(C(=O)n2ncc(C(C)=O)c2C)cc(OC)c1OC	-2	-4	0	5
O=[N+]([O-])c1ccc(OCS(=O)(=O)c2ccc(F)cc2F)c(Cl)c1	24	-7	0	7
COc1cc(-c2n[nH]c(=S)n2C2CCCCC2)cc(OC)c1OC	19	87*	0	2
O=[N+]([O-])c1ccc(-c2ccc(/C=N/NC(=S)Nc3cccc(F)c3)o2)cc1	45	9	0	-7
COc1cccc(/C=C(\C#N)c2ccc([N+](=O)[O-])cc2)c1OC	-5	2	1	-2
SMILES	Nox1 inhibitor	luminol inh ctr	NOTCH agonist	PME-1 Maybridge
Nc1nc(NC2CCCCNC2=O)n[nH]1 (stereo not drawn)	92*	62	0	8
CCOC(=O)c1sc2nc(C(F)(F)F)nn2c1CSc1nnc(C(F)(F)F)n1C	0	-8	0	5
O=C(Nc1ccc(F)cc1)N1CCN(c2ccncc2)CC1	-16	-1	0	-1
CC1=NCCNC(C)=C1Sc1ccccc1	10	16	-1	6
O=Cc1c(O)c2ccccc2c2ccccc12	-107	-5	0	31*
C=CCNC(=O)Nc1ncc([N+](=O)[O-])s1	28	18	0	4
c1csc(-c2nn[nH]n2)c1	5	-8	2.9*	6
C/C(=N\N=C(/C)c1cccc([N+](=O)[O-])c1)c1cccc([N+](=O)[O-])c1	-45	3	-1	-5
O/N=C/c1ccc(OC(F)(F)F)cc1	7	-5	0	-13
COc1ccc(N(C)CC(=O)O)c(C(=O)O)c1	97*	-4	0	5
N#CC(C#N)=C1c2cc(S(N)(=O)=O)cc([N+](=O)[O-])c2-c2c1cc(S(N)(=O)=O)cc2[N+](=O)[O-]	34	8	0	73*
Cc1nn(-c2ccccc2)cc1/C=N/n1c(-c2ccncc2)n[nH]c1=S	-31	2	1	-1
O=C(Oc1ccc(-c2csnn2)cc1)c1ccc([N+](=O)[O-])o1	-40	101*	-1	0
CNC(=S)N(C)NC(=S)Nc1ccc(OC)c(OC)c1	84*	31	0	0
CSc1cccc(NC(=S)Nc2cccc(SC)c2)c1	-26	-10	2.5*	6
O=C(O)c1cc([N+](=O)[O-])ccc1Oc1cncc(Cl)c1	-62	3	0	-1
CC(=O)Oc1ccc(OC(C)=O)c2c1[C@@H]1C=C[C@H]2CC1	81*	-1	-1	2
CCN(CC)c1ccc(NC(=O)c2c(F)cccc2F)c(N(CC)CC)n1	94*	4	0	6
N#C/C(=C\c1ccccc1Cl)c1cccc(Cl)c1	-92	4	·	-8
NS(=O)(=O)c1ccc(NNC(=O)c2cccs2)cc1	66	-1	0	4
CCOc1c(NN(C)C)c(=O)c1=O	3	102*	0	7
O=[N+]([O-])c1cc(Br)c(Oc2cncc(Cl)c2)cc1Oc1cncc(Cl)c1	55	2	0	52*
CCOC(=O)CCc1ccc(Oc2c([N+](=O)[O-])cc(C(F)(F)F)cc2[N+](=O)[O-])cc1	-50	-40	·	1
CCOC(=O)N/N=C/c1ccc(O)cc1	-10	-13	0	4
O=C(CSc1c(F)c(F)c(F)c(F)c1F)Nc1ccc(C2SCCS2)cc1	-71	4	0	147*
SMILES	Nox1 inhibitor	luminol inh ctr	NOTCH agonist	PME-1 Maybridge
O=C(CN1CCN(c2nc3cc(Cl)ccc3s2)CC1)N(c1ccccc1)C1CCCCC1	17	-2	1	7
O=C(Nc1cccc(C(F)(F)F)c1)c1cccc(Cn2cc(C(F)(F)F)ccc2=O)c1	-1	-3	0	-4
Cc1cc(OCc2ccccc2)ccc1[N+](=O)[O-]	-15	-2	2.5*	3
Nc1nc(NCc2ccccc2OC(F)(F)F)n[nH]1	88*	1	0	-2
O=C1C=CC(=O)N1c1ccc(S(=O)(=O)Nc2ccc(C(F)(F)F)cc2)cc1	-2	-2	0	-36
CCOC(=O)CCc1ccc2c(c1)NC(c1cccc([N+](=O)[O-])c1)O2 (stereo not drawn)	96*	33	0	-7
C=C(C)c1ccccc(=O)c1O	-21	-2	4.9*	3
COc1cccc(/C=C2/N=C(c3cccs3)OC2=O)c1OC	-52	27	0	3
N#Cc1ccccc1NC(=O)CSc1ncccn1	-3	-8	-1	9
O=C(Nc1ccccc1NC(=O)c1c(F)cccc1F)c1c(F)cccc1F	-1	-6	0	6
O=[N+]([O-])c1cccc(-c2c[nH]c(=S)[nH]2)c1	24	10	0	2
O=c1c(C=Nc2ccccc2)c(Nc2ccccc2)[nH]n1-c1ccccc1	1	-16	0	84*
CCOC(=O)c1csc(N/N=C2\CCc3ccccc32)n1	42	4	0	61*
CCS(=O)(=O)c1ccc(O)c(NC(=O)c2ccccc2C(=O)O)c1	96*	10	0	11
CC(Oc1ccc(I)cc1)C(=O)Nc1ccc(Br)cc1 (stereo not drawn)	-15	-1	·	3
